What all share (assay): NCI-60 one-dose screen, 48 h (100 = growth as untreated, 0 = no growth, -100 = all killed)
What all share (conditions): 10 µM unless noted

For assay [1], the system named is SK-MEL-2 melanoma.
Assay [2] deals with EKVX NSCLC.
Assay [3] has as its system SN12C renal.
The subject of assay [4] is UO-31 renal.
The subject of assay [5] is TK-10 renal.
Assay [6] concerns ACHN renal.
For assay [7], the system named is CAKI-1 renal.
For assay [8], the system named is A498 renal.
The subject of assay [9] is CCRF-CEM leukemia.
For assay [10], the system named is MOLT-4 leukemia.
Assay [11] has as its system SR leukemia.
For assay [12], the system named is RPMI-8226 leukemia.
In assay [13] the test system is OVCAR-8 ovarian.
The subject of assay [14] is OVCAR-4 ovarian.
The subject of assay [15] is SK-OV-3 ovarian.
Assay [16] deals with IGROV1 ovarian.
The test system of assay [17] is OVCAR-3 ovarian.
Assay [18] relates to HS 578T breast.
Assay [19] relates to NCI/ADR-RES ovarian.
Assay [20] concerns OVCAR-5 ovarian.

Compounds without any hit were thinned out: in the full panel of roughly 83,000, 20% have a hit.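 Percent growth is the endpoint: 0 to 100 indicates growth inhibition (40 means 60% inhibition), 0 means no net growth, and negative values indicate cell death.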 Values without a mark were called inactive. Activity calls are given as the source filed them. Rule for the calls: active = growth percent below 10; inactive = the rest.

`Nc1[nH]n2cc(-c3ccccc3)nc2c1N=Nc1ccc(S(N)(=O)=O)cc1`: the growth is 31.6% in [1]; 54.6% in assay [2]; 20.1% in assay [3]; 19.5% in assay [4]; 48.4% in assay [5]; 8.58% (active) in assay [6]. The growth in assay [7] was 3.86% (active); in [8] it was 8.19% (active); in assay [9] it was 19.7%; in assay [10], 13.9%; in assay [11] it was 13.3%; in assay [12] it was 5.77% (active). Also, the growth in assay [13] is 36.6%; in assay [14], 36.9%; in assay [15], 13.3%; in [16], 15.3%; in [17], 46.8%; in assay [18], 5.14% (active). For the same compound, in assay [19], the growth was 90%.

Turning to `O=c1scc(-c2ccc(C(F)(F)F)cc2)s1`, the growth in assay [1] was 77.8%; in assay [2], 78.8%; in assay [3], 96.7%; in assay [4], 89.4%; in assay [5], 82.8%; in assay [6], 99.8%. The growth in assay [7] is 73%; in assay [8], 77.5%; in assay [9], 88.5%; in assay [10], 94.5%; in assay [12], 97.7%; in [13], 94.7%. Also, the growth in [20] is 95.6%; in assay [14], 76.8%; in [15], 99.3%; in assay [16], 72.6%; in assay [17], 103%; in assay [18] it was 92.1%. For the same compound, the growth in assay [19] was 102%.

As to `COc1ccc(-c2nn(-c3cccc(Cl)c3)cc2-c2cc(-c3ccc(Br)cc3)nc(N)n2)cc1`, the growth was 99.7% in assay [1]; 92.3% in [2]; 92.7% in assay [3]; 76% in assay [4]; 104% in assay [5]; 103% in assay [6]. Also, the growth is 77.3% in assay [7]; 81.6% in assay [8]; 92.7% in assay [9]; 88.3% in assay [10]; 82% in [11]; 84.1% in assay [12]. Besides, the growth was 98.9% in assay [13]; 96% in [14]; 102% in assay [15]; 89.2% in [16]; 107% in assay [17]; 99.7% in assay [18]. Further, the growth in assay [19] was 99.8%.

Take `C=C(C)[C@@H]1CC[C@]2(C(=O)N3CCOCC3)CC[C@]3(C)[C@H](CC[C@@H]4[C@@]5(C)C/C(=C/c6ccncc6)C(=O)C(C)(C)[C@@H]5CC[C@]43C)[C@@H]12`: the growth in assay [1] was 72.2%; in assay [2], 60.8%; in [3], 62.6%; in [4] it was 52.6%; in assay [5] it was 91%; in assay [6] it was 58.4%. In addition, the growth is 56.8% in [7]; 68.9% in assay [8]; 31.7% in assay [9]; 30.3% in assay [10]; 4.12% (active) in [12]; 55.6% in [13]. The growth in assay [20] was 93.3%; in assay [14], 49.4%; in assay [15] it was 73.9%; in assay [16] it was 71.1%; in [17], 52.4%; in [18] it was 74.5%. Also, the growth in [19] is 72.3%.

For the compound `O=C(O)c1ccc(-n2cc(/C=N/Nc3ccccc3)c(-c3ccc(F)cc3F)n2)cc1`, the growth in assay [1] is 15.4%; in [2], 55.2%; in assay [3], 73.1%; in [4], 13%; in [5], 57.4%; in assay [6], 47.1%. For the same compound, the growth in assay [7] is 28.5%; in assay [8], 81.7%; in assay [9], 26.6%; in assay [10] it was 38.7%; in assay [12], 50%; in assay [13], 53.3%. For the same compound, the growth in assay [20] was 57.6%; in [14] it was 80.4%; in assay [15], 89.1%; in [16], 52.6%; in [17], 62.3%; in [19], 56.7%.

As for `Nc1c(C(=O)Nc2ccncc2)sc2nc3c(cc12)C(O)CCC3` (configuration not stated), the growth in assay [1] is 97.4%; in assay [2], 99.9%; in [3], 96.3%; in assay [4], 81.8%; in assay [5], 91%; in assay [6] it was 96.4%. Further, the growth was 99.6% in [7]; 112% in assay [8]; 94.6% in [9]; 84.1% in assay [11]; 89.3% in [12]; 98.7% in assay [13]. The growth in [20] was 97.2%; in [14], 114%; in [15], 98%; in assay [16], 103%; in [17], 119%; in [18] it was 118%. In [19], the growth is 105%.

In the case of `CC(C)c1ccc(Cc2cnc(NC(=O)c3cc(Br)cs3)s2)cc1`, the growth is 23.7% in assay [1]; 43.9% in assay [2]; 49.7% in assay [3]; 55% in [4]; 46.7% in [5]; 41.6% in [6]. Also, the growth in assay [7] was 31.3%; in assay [8], 18.8%; in assay [9] it was 20%; in assay [10], 43.2%; in assay [12], 22.6%; in [13], 35.5%. The growth was 53.7% in assay [20]; 54.3% in assay [14]; 28.6% in [15]; 38% in assay [16]; 15.6% in [17]; 19.8% in assay [18]. Also, the growth in assay [19] was 6.8% (active).

(Values after PubChem BioAssay (NCI).)
